The values below come from PubChem BioAssay (NCATS).

Results filed as inconclusive are left out. Unmarked numbers belong to inactive results. Activity calls are given as the source filed them. The call rests on the fitted dose curve; in most records, active means well fitted cell-killing curve with a large enough effect; inconclusive means small, poorly fitted or top-dose-only effect, or effect the other way; inactive means no such curve, though single readings can be large or run the other way.
Potency means the concentration at half of the fitted maximal effect.

This experiment is described as follows: Viability qHTS for spleen associated tyrosine kinase inhibitor (SYKi) drug resistant MV4-11 cells (AID 1963824). Further: nearly all actives have a fitted effect of over 35% in size. As to conditions: SYKi-resistant MV4-11 viability, CellTiter-Glo, 72 h; series mostly up to 45 µM; viability, % of control: at the top concentration. An outline of the steps: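 CellTiter-Glo luminescence, read 10 min after reagent addition, reports viability after a 72 hr compound exposure. Cells are an MV4-11 line made resistant to SYK inhibition, seeded at 500 per well onto compound-containing plates.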
Background: Quantitative high-throughput screening tests each substance at several concentrations.
In the case of `O=c1[nH]c2ccccc2n1CCCN1CCN(C(c2ccccc2)c2ccccc2)CC1`, the Potency was 11.9 µM (active).
Regarding `C[C@@H]1O[C@@H](O[C@H]2[C@@H]3C=CO[C@@H](O[C@@H]4O[C@H](CO)[C@@H](O)[C@H](O)[C@H]4O)[C@@H]3[C@@]3(CO)O[C@@H]23)[C@H](O)[C@H](OC(=O)/C=C/c2ccccc2)[C@H]1O`, the Potency is 6.11 µM (active).
Take `COc1c(-c2ccc3cc(NS(C)(=O)=O)ccc3c2)cc(-n2ccc(=O)[nH]c2=O)cc1C(C)(C)C`: the Potency was 16.4 µM (active).
In the case of `C=C[C@H]1[C@H](O[C@@H]2O[C@H](CO)[C@@H](O)[C@H](O)[C@H]2O)OC=C(C(=O)OC)[C@H]1C/C=C(/C=O)[C@@H]1C(C(=O)OC)=CO[C@@H](O[C@@H]2O[C@H](CO)[C@@H](O)[C@H](O)[C@H]2O)[C@@H]1C=C`, the “viability, % of control” value is 103% [at 17.3 µM].
Regarding `NCC(CNc1nc(Nc2cccc(NC(=O)N3CCCC3)c2)ncc1I)C(=O)c1cccs1` (stereo not given), the Potency was 0.231 µM (active).
Consider `O=C(c1ccccc1)c1ccc2nc(NC(=O)c3csc(C4CCN(c5ncnc6ccsc56)CC4)n3)[nH]c2c1`, for which the Potency is 2.31 µM (active).
With `Cc1cc(C)c2nc(-c3ccccn3)cc(C(=O)Nc3ccc(S(=O)(=O)Nc4onc(C)c4C)cc3)c2c1`, the Potency is 25.9 µM (active).
For `COc1cc(O)c2c(c1)C1(OC2=O)C(C)=CC(=O)C1O` (stereo not given), the Potency was 16.4 µM (active).
On the same count and under the same terms, under `CC(=O)C1=CCC2C3CC=C4CC(O)CC(O)C4(C)C3C(O)CC12C` (stereo not given) stands 16.1 µM (active); under `C=C1CCC2[C@](C)(CO)CCC[C@@]2(C)[C@@H]1CCC1=CCOC1=O` (stereo not given in full), 7.18 µM (active).
